ELG1 DNA repair: inhibitors of ELG1-dependent DNA repair in HEK293T cells | Potency, µM (titrated, usually from 46.1 µM), without a hit: at the top dose activity change, negative = inhibition, usual class: inhibitors | HEK293T ELG1-luciferase reporter, luminescence, 16 h; DNA damage induced by 5-fluorouridine | 330,000 compounds, 2.3% hits; note: % is set by controls: 0 for no effect and ±100 for the full control effect; nearly all actives have a fitted effect of over 55% in size
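5-Fluorouridine DNA damage + compound/DMSO, 2,000 cells/well, 16 h, 37 °C/5% CO2. ONE-Glo, 30 min RT, luminescence. Readout = decrease in reporter signal.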
FLuc counter: firefly luciferase modulation, counter-screen for miR-21 project. P08659. purified FLuc, Km substrates, luminescence inhibition. Potency, µM (titrated, usually from 57.5 µM), for inactives: at the highest dose activity change, negative = inhibition, most hits filed as inhibitors. 360,000 compounds, 6.9% hits;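 note: plate controls were vehicle for no effect and reference inhibitor for full effect; nearly all actives have a fitted effect of over 55% in size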
Target sequence (P08659 whole entry, looked up): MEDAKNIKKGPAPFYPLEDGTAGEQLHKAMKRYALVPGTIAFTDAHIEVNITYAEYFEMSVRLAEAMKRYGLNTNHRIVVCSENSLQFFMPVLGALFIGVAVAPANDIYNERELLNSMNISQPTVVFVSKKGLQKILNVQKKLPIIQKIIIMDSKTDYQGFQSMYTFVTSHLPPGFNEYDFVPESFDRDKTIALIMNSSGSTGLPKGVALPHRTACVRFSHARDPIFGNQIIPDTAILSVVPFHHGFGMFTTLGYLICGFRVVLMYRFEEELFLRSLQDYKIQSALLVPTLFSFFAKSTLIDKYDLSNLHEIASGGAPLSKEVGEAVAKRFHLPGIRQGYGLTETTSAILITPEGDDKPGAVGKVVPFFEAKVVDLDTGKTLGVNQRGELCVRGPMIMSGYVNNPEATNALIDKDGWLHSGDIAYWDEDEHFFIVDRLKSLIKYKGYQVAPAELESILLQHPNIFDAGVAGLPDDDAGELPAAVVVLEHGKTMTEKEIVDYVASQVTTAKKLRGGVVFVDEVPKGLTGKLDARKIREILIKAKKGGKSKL
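Biochemical qHTS of compounds, final roughly 60 µM downward over six points, against 10 nM purified firefly luciferase using Km concentrations of substrates (10 uM D-luciferin, 10 uM ATP) in Tris acetate pH 7.5 buffer; luminescence output.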
Rab9 promoter act: activators of Rab9 promoter; Potency, µM (highest dose often 9.22 µM), for inactives: at the highest dose activation, negative = inhibition, usual class: activators; Huh7 Rab9 promoter-luciferase reporter, luminescence, 24 h; 320,000 compounds, 2.8% hits; note: % of control where 0% means no effect; nearly all actives have a fitted effect of over 60% in size
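Luminescence from Amplite-detected luciferase (10 minutes, ambient) reports Rab9 promoter activation. Before that, stable Rab9-luciferase Huh7 cells (1500/well, reduced-serum OP-MEM I plus 10% FBS) were exposed to compound for 24 hours at 37C.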
NPC1 prom act: activates the NPC1 promoter; Huh7 NPC1 promoter luciferase reporter, 24 h; Potency, µM (top dose mostly 9.22 µM), for inactives: at the top dose activation, most hits filed as activators; 320,000 compounds, 2.4% hits; AID 485313; note: % of control where 0% means no effect; nearly all actives have a fitted effect of over 60% in size
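Huh7 reporter cells (NPC1 promoter driving luciferase) are dosed with compound for 24 h at 37 °C, 5% CO2; luciferase detection reagent is then added and luminescence measured after 10 min at ambient temperature.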
SMN2 splice enh: SMN2 splice variant enhancement | HEK293 SMN2-luciferase splicing reporter, luminescence, 30-36 h | Potency, µM (doses to about 46.1 µM), without a hit: top-dose activity change, positive = activation, actives largely listed as activators | 210,000 compounds, 2.8% hits | AID 1458; note: % of control where 0% means no effect; nearly all actives have a fitted effect of over 55% in size
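HEK293 cells carry an SMN2 minigene-luciferase reporter in which exon 7 inclusion puts luciferase in frame. Cells were seeded at 2000 cells/well, attached for 10-12 hours, then exposed to compounds for 30-36 hours at 37C before ONE-Glo luminescence.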
ELG1 genotoxic: inducers of genotoxicity in HEK293T ELG1-luciferase cells; Potency, µM (highest dose often 46 µM), for inactives: at the top dose activity change, positive = activation, most hits filed as activators; 330,000 compounds, 1.3% hits; HEK293T ELG1-luciferase reporter, luminescence, 16 h; AID 504466; note: % of control where 0% means no effect; nearly all actives have a fitted effect of over 60% in size
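After overnight (16 hr) compound treatment at 37 °C, ELG1-luciferase HEK293T cells were lysed with ONE-Glo; luminescence quantified 30 min later at room temperature.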
Active calls of the source: *; ? = inconclusive; nt = not tested or not shown; [ ] = another dose, or the depositor's remark. Rows were chosen to be rich in hits. Some 9.3% of all compounds tested hit in one or more screens of this group. Calls come from the whole dose curve; as a rule, active = well fitted curve in the direction sought with a large enough effect; inconclusive = small, poorly fitted or top-dose-only effect, or another doubt; inactive = no such curve, though single readings can be large; an effect the other way counts as inactive or inconclusive. Potency is the fitted concentration of half-maximal effect.

SMILES | ELG1 DNA repair | FLuc counter | Rab9 promoter act | NPC1 prom act | SMN2 splice enh | ELG1 genotoxic
COc1ccc(C(=O)C(CCC(CNC(C)(C)C)C(=O)c2ccc(OC)cc2)CNC(C)(C)C)cc1 (stereo unspecified) | 8.2µM* | 2.8% | -13.3% | -2.1% | -60.0% | -4.4%
CC(OC(=O)c1cnc(Cl)c(Cl)c1)C(=O)NCc1ccccc1 (stereo unspecified) | ? | -0.5% | -6.1% | -3.3% | nt | -0.4%
CNc1nc(-c2ccc3c(c2)CCN3C(=O)c2cccc(F)c2)cs1 | ? | 4.78µM* | 2µM* | ? | nt | -0.5%
COc1ccc(NC(=O)c2cc3c(Cl)nc4ccccc4c3s2)c(OC)c1 | 12.2% | 0.4% | -0.9% | -3.5% | -3.3%[1.84 µM] | 4.9%
O=C(Nc1cccc(-c2nnc(-c3ccco3)o2)c1)C(c1ccccc1)c1ccccc1 | 13µM* | -1.5% | -3.2% | -2.2% | -5.6% | -12.0%
COc1ccc(NS(=O)(=O)c2ccc(N/N=C(\C)c3ccncc3)c([N+](=O)[O-])c2)cc1 | 18.4µM* | -0.4% | -21.1% | -18.7% | -52.6% | 0.6%
CCN(CC)C(=O)c1sc2c(c1C)c(=O)n(-c1ccc(Cl)c(Cl)c1)c(=O)n2CC(=O)Nc1cccc(OC)c1 | nt | -3.6% | nt | nt | nt | nt
Cc1cc(NC(=O)c2ccccc2F)ncc1NC(=O)c1cccs1 | ? | ? | 28.6% | 16.4% | ? | 13.3%
O=C(N/N=C/c1c[nH]c2ccccc12)c1cccs1 | ? | 9.53µM* | ? | ? | nt | 23.1µM*
O=C(CCC(=O)Nc1ccc(Br)cc1)N/N=C/c1ccc(O)cc1 | -0.2% | -2.7% | 1.4% | -4.1% | nt | -3.1%
O=C(Nc1ccccc1)Nc1ccc2snnc2c1 | ? | 10.7µM* | ? | ? | 11.2µM* | -1.9%
Cc1cc(C)c2c(=O)n(CC(=O)NCCCN3CCN(c4ccccc4F)CC3)sc2n1 | ? | ? | -0.3% | -1.0% | 2.8% | 1.9%
Cc1cccc(NC(=O)c2nc[nH]c2C(=O)N2CCN(c3ccccc3)CC2)c1 | 8.0% | nt | nt | nt | nt | 0.5%
CC1CCN(C(=O)CN(c2ccc3c(c2)OCCO3)S(=O)(=O)c2ccccc2)CC1 | ? | -2.9% | 4.2% | 6.4% | nt | 6.3%
Cc1ccccc1-n1nnnc1Sc1nnnn1-c1ccccc1 | ? | 7.9% | -11.9% | -4.0% | 26.8% | -19.2%
CN(C)c1cc[n+](CC(=O)c2ccc(-c3ccccc3)cc2)cc1 | 2.59µM* | 0.3% | -17.9% | -23.6% | -99.8% | -12.4%
COc1ccc2[nH]c(C(=O)Nc3ncc(C)cc3Br)cc2c1 | -19.6% | 19µM* | 14.1% | -0.2% | nt | -0.3%
Cc1ccc(OCC(=O)N(Cc2ccco2)c2ccccn2)cc1 | nt | -28.7% | nt | nt | nt | nt
COc1cccc(C(=O)Nc2nnc(SCC(=O)NC3CCCC3)s2)c1 | ? | 2.69µM* | ? | ? | nt | ?
CCc1ccc(CNC(=O)c2cccc(-n3c(C)nc4cccnc43)c2)cc1 | nt | -11.0% | nt | nt | nt | nt
Cc1ccc(NC(=O)COc2ccc(-c3nnco3)cc2)cc1S(=O)(=O)N1CCOCC1 | 18.3µM* | ? | -2.4% | -12.6% | -22.1% | -16.4%
NC(=S)N/N=C/c1ccccc1OC(=O)c1cc2ccccc2oc1=O | ? | 21.3µM* | -19.4% | 0.2% | nt | 8.1%
CC(=O)Oc1ccc2nc(/C=C/c3ccccc3)oc(=O)c2c1 | 25.9% | 1.07µM* | 3.7% | -5.0% | nt | 2.8%
O=C(c1ccc(Cl)c(S(=O)(=O)N2CCOCC2)c1)N(c1ccccn1)C1CCCCC1 | ? | -2.4% | 2.9% | 2.6% | -0.1% | -10.7%
COc1ccc(CNC(=O)c2ccc3c(c2)N(C)C(=O)C2CCCCN32)cc1OC (stereo unspecified) | nt | -1.6% | nt | nt | nt | nt
SMILES | ELG1 DNA repair | FLuc counter | Rab9 promoter act | NPC1 prom act | SMN2 splice enh | ELG1 genotoxic
CSc1nc2sc3c(c2c(=O)n1C)CCC(C)C3 (stereo unspecified) | ? | 13.5µM* | 19.4% | 2.4% | 1.1% | 9.1%
C/C(=N\Nc1ccc(C(=O)O)cc1)c1nc2ccccc2n1C | ? | 10.7µM* | 1.12µM* | 0.562µM* | 10µM* | ?
O=C(CC12CC3CC(CC(Br)(C3)C1)C2)NC1CCCC1 | 15.8% | -0.1% | 1.0% | -3.8% | nt | 2.6%
Cc1c(C#N)c(O)[nH]c(=O)c1N=Nc1ccc(Cl)c(C(=O)O)c1 | -3.7% | 3.8% | -1.1%[1.84 µM] | -1.0% | nt | 1.0%
COc1ccccc1OCC(=O)NCCS(=O)(=O)N1CCN(c2ccccc2OC)CC1 | nt | -2.6% | nt | nt | nt | nt
COc1ccc(-c2ccc3c(N)c(C(=O)NCc4ccc(Cl)cc4)sc3n2)cc1 | nt | 7.1% | nt | nt | 11.2µM* | nt
Cc1ccc(S(=O)(=O)N2[C@@H](c3ccc4c(c3)OCO4)C(C(=O)O)=C[C@H]2CC2CCCC2)cc1 | -0.4% | nt | nt | nt | nt | -0.5%
CCOC(=O)Nc1cc(C(=O)OC)ccc1C | ? | -1.1% | 0.5% | 0.0% | 19.4% | 9.9%
c1ccc(-c2ncc(-c3ccn[nH]3)s2)cc1 | ? | 3.38µM* | 0.562µM* | 1.41µM* | 2.82µM* | ?
O=C(NC1CC1)C1=C[C@@H](C2CCCCC2)C[C@@H](OCc2ccc(CO)cc2)O1 | ? | ? | 1.8% | -3.6% | nt | -0.9%
C=CCn1c(C)cc(C(=O)COC(=O)[C@@H](NC(=O)c2ccccc2Cl)C(C)C)c1C | ? | 0.151µM* | ? | ? | -2.1% | ?
Cc1ccc(NC(=O)/C=C/c2ccccc2)c(Br)c1 | nt | 2.69µM* | nt | nt | 8.91µM* | nt
Cc1ccc(N(CC(=O)NCCSc2ccccc2)S(=O)(=O)c2ccc(F)cc2)cc1 | nt | 2.7% | nt | nt | -40.1% | nt
Cc1ccc(C)c(C(=O)C(C)Sc2nc3nn(-c4ccccc4)c(=O)c-3c3n2CCCCC3)c1 (stereo unspecified) | 0.5% | 0.9% | 6.5% | -1.3% | nt | -4.1%
Cc1ccccc1-c1nnc(SCc2ccccc2)o1 | ? | 8.49µM* | ? | ? | 14.1µM* | 14.6µM*

Screens (PubChem)
